Compound activity from PubChem BioAssay.
Shown are actives, neighbours in structure and some others; about 1.5% of the full set was active somewhere.
TrxR1 inh: blocks rat thioredoxin reductase 1. O89049. recombinant rTrxR1, NADPH fluorescence consumption, selenite substrate. Potency, µM (series often up to 114 µM), most hits filed as inhibitors. 390,000 compounds, 1% hits. AID 588453; note: nearly all actives have a fitted effect of over 65% in size
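Rat TrxR1 (90 nM in the dispensed reagent) was pre-reduced with 400 uM NADPH for 5 min at room temperature, then incubated with compound for 15 min. After 400 uM selenite was added, NADPH fluorescence (Ex 340/Em 450 nm) was followed for 8 min.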
Eya2 inh: blocks the phosphatase activity of human Eya2. O00167. recombinant Eya2, OMFP fluorescence dephosphorylation (OMFP is methylfluorescein phosphate). Potency, µM (top dose mostly 76.9 µM), hits mostly inhibitors. 330,000 compounds, 0.006% hits. AID 488837
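Eya2 (0.2 uM) preincubated 10 min at ambient with compound, then OMFP substrate added at 50 uM; 10 min reaction in 50 mM HEPES pH 7.5, 50 mM NaCl, 5 uM MgCl2, 0.05% BSA, 1 mM DTT. Fluorescence read at Ex 485/Em 525 nm.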
Six1-Eya2 inh: blocks human Six1 binding to Eya2; Q15475+O00167; AID 651725; activity change, % (no concentration beside the values); 360,000 compounds, 0.56% hits; AlphaScreen GST-Six1/His-Eya2 binding, biochemical; hits give low values; in the data active = activity change below about -65%; inconclusive = mostly about -30% to -63%
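Homogeneous AlphaScreen proximity assay pairing GST-Six1 with His-tagged Eya2 (added as 5X mix: 250 nM and 500 nM) in 50 mM Tris pH 8.0, 300 mM NaCl, 1 mM TCEP. Glutathione donor and nickel acceptor beads; 1 h, 37 °C, dark.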
TrxR1 substrate: substrates of rat thioredoxin reductase 1; purified TrxR1 substrate turnover, NADPH consumption readout; Potency, µM (top dose mostly 114 µM); O89049; 390,000 compounds, 0.01% hits; note: nearly all actives have a fitted effect of over 50% in size
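Rat TrxR1, dispensed at 90 nM, was prereduced with 400 uM NADPH (final) for 5 min at ~22 deg C, then incubated with compound 15 min before 400 uM selenite. A first-read NADPH fluorescence drop versus no-compound background flagged substrates.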
GALK inhibitor: inhibitors of human galactokinase. AID 1868. 270,000 compounds, 0.007% hits. Purified GALK, Kinase-Glo residual ATP luminescence. Potency, µM (highest dose often 57.5 µM), usual class: inhibitors. P51570
Target sequence (P51570 whole entry, looked up): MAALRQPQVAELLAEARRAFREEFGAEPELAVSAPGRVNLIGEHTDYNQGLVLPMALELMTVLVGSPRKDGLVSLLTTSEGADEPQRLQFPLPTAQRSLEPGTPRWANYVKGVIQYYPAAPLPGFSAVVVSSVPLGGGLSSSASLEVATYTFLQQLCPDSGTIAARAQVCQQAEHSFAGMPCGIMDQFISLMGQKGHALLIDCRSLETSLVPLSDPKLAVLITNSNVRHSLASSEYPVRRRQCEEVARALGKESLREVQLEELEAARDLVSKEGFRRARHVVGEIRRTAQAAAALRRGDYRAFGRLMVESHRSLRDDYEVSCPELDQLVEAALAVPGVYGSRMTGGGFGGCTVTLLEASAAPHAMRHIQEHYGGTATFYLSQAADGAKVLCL
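Human GALK (5 nM) with 35 uM ATP and 100 uM galactose in 20 mM HEPES pH 8.0, 5 mM MgCl2, 60 mM NaCl, 1 mM DTT, 0.01% BSA. After 1 h at room temperature, leftover ATP was read by Kinase-Glo Plus luminescence.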
CtBP-E1A blk: inhibitors of CtBP/E1A interaction; AlphaScreen GST-E1A/His-CtBP binding, 1536-well; hits give low values; activity change, % (test concentration not listed); 340,000 compounds, 0.49% hits; in the data active = activity change below about -65%; inconclusive = mostly about -30% to -63%
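Homogeneous bead-based format: GST-tagged E1A captured on glutathione donor beads, His-tagged CtBP on nickel acceptor beads; compounds precede bead addition by 2 h at 37 °C.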
Numbers stand for hits; – = inactive; ? = inconclusive; · = no result shown; [ ] = dose if it differs, or a comment. Unless noted, calls come from the whole dose curve; as a rule, active = well fitted curve in the direction sought with a large enough effect; inconclusive = small, poorly fitted or top-dose-only effect, or another doubt; inactive = no such curve, though single readings can be large; an effect the other way counts as inactive or inconclusive.

SMILES | TrxR1 inh | Eya2 inh | Six1-Eya2 inh | TrxR1 substrate | GALK inhibitor | CtBP-E1A blk
O=C(CSc1cccc2cccnc12)Nc1ccc(S(=O)(=O)N2CCOCC2)cc1 | – | – | -88.2 | – | – | -92.6
Cc1cc(O)c2c(c1)C(=O)c1cccc(O)c1C2=O | · | – | · | · | · | ·
CCNC(=O)C/C(C)=N/NC(=O)C12CC3CC(CC(C3)C1)C2 | 25.1µM | – | – | – | · | –
COC(=O)CCSc1cc(NCCCOC(C)=O)c([N+](=O)[O-])c2nonc12 | 3.2µM | · | · | – | · | ·
O=S(=O)(c1ccccc1)c1nc(-c2ccc(F)cc2)oc1N1CCCCCC1 | – | · | · | – | · | ·
N/C(=N/OC(=O)c1cccc([N+](=O)[O-])c1)c1cccc([N+](=O)[O-])c1 | – | – | – | – | – | –
O=[N+]([O-])c1ccc(Sc2ccccn2)nc1 | – | – | – | – | – | –
O=C(Nc1nc2ccc(F)cc2s1)c1ccccn1 | – | – | -76.9 | – | – | -92.4
Cc1ccc(/C=C2\C(=O)Nc3ccccc32)o1 | 18µM | – | – | – | – | –
O=C(O)c1cc(O)c2c(c1)C(=O)c1cccc(O)c1C2=O | – | – | -73.5 | – | · | -84.1
COc1cccc(C2C3=C(CCCC3=O)NC3=C2C(=O)c2ccccc23)c1 (stereo not given) | · | – | · | · | – | ·
O=C(c1ccc2c(c1)OCO2)n1nnc2ccccc21 | · | – | · | · | – | ·
COc1ccc(Cn2c(C3CC3)nc3ccc(NC(C)=O)cc3c2=O)cc1 | – | – | – | – | – | –
CC(=O)c1ccc(NC(=O)Cn2c3ncccc3c(=O)n2-c2ccc(C)cc2)cc1 | – | · | · | – | · | ·
Cc1ccc(-n2ncc(C(=O)NC3CCCCC3)c2C2CCN(C(=O)OC(C)(C)C)CC2)cc1 | – | · | · | – | · | ·
CCC(=O)OCCNc1cc(SCCC(=O)OC)c2nonc2c1[N+](=O)[O-] | 8.9µM | – | – | – | – | –
COc1ccc(NC(=O)CSc2ccc(-c3ccco3)nn2)cc1OC | 35.5µM | – | – | – | – | –
O=C(N/N=C/c1ccc(Sc2ccccn2)o1)c1cc2ccccc2cc1O | – | – | – | – | – | –
Cc1ccccc1C(=O)NNC(=S)NC(=O)c1ccccc1 | – | – | – | – | – | –
O=C(Nc1ccc([N+](=O)[O-])cc1Cl)c1cc(Cl)cc(Cl)c1O | – | · | · | – | · | ·
CCOc1ccc(-c2cn3c(n2)sc2cc(C(=O)NCCCN(CC)CC)ccc23)cc1 | ? | · | · | – | · | ·
COc1ccc(C2C(C#N)=C(N)Oc3cc(O)ccc32)cc1OC (stereo not given) | – | – | – | – | – | –
COc1ccc(C(=O)Oc2c(Sc3ccccc3)c(C)nn2-c2ccccc2)c(OC)c1 | – | · | · | – | · | ·
CCOC(=O)C1CCN(C(=O)Nc2ccc3c(c2)nc(C)n3C)CC1 | – | – | – | – | – | –
CN(C)c1oc(-c2ccc(Cl)cc2)nc1S(=O)(=O)c1ccccc1 | 35.5µM | – | – | – | – | –
SMILES | TrxR1 inh | Eya2 inh | Six1-Eya2 inh | TrxR1 substrate | GALK inhibitor | CtBP-E1A blk
O=C(NNC(=S)NC(=O)c1ccc(Br)cc1)c1cccc([N+](=O)[O-])c1 | ? | – | – | – | – | ·
Cc1ccc(CNC(=O)c2cc3c(=O)n(C)c4ccccc4c3n2C)o1 | ? | – | – | – | – | –
CS(=O)(=O)c1ccc(C(=O)NCCN2C(=O)S/C(=C\c3cccnc3)C2=O)cc1[N+](=O)[O-] | 17.8µM | – | – | – | – | ·
O=C(/C=C/c1ccc(OC(F)F)cc1)OCC(=O)N1CCN(C(=O)c2ccco2)CC1 | – | – | – | – | – | ?
CC(C)CN(CCCNC(=O)c1cc(-c2cccs2)nc2ccccc12)CC(C)C | – | · | · | – | · | ·
COc1cc2[nH]c(=S)nc(NCc3cccc(Cl)c3)c2cc1OC | ? | – | ? | – | – | ·
O=C(N/N=C/C(Br)=C\c1ccccc1)c1n[nH]c2c1CCC2 | ? | – | – | – | – | -87
CCc1cc2c(=O)[nH]c(N3CCCC3)nc2s1 | – | – | – | – | · | –
NC(=S)NN=C1c2ccccc2-c2c(F)c(F)c(F)c(F)c21 | 56.2µM | · | – | – | · | –
COc1ccc(C2=NS(=O)(=O)N(C)C(C(=O)Nc3ccc(OC(F)(F)F)cc3)=C2)cc1 | – | · | · | – | · | ·
Cc1ccc(OCC(=O)NCC2(N3CCN(C)CC3)CCCCC2)cc1C | – | · | · | – | · | ·
Cc1ccccc1NC1=CC(=O)CC(C)(C)C1 | – | – | – | – | – | –
O=c1c(S(=O)(=O)c2cccc(Cl)c2)cn(Cc2ccccc2)c2cc(N3CCOCC3)c(F)cc12 | – | · | · | – | · | ·
COc1ccc(/C=C/C(=O)O)cc1 | – | – | – | – | · | –
O=C(Nc1nnc(SCc2ccc(F)cc2)s1)c1cccnc1Cl | – | – | – | – | – | –
O=C(N/N=C/c1ccccc1)C(O)c1ccccc1 (stereo not given) | – | – | – | – | – | –
CCN(C(=O)CCS(=O)(=O)c1cc2c(cc1C)NC(=O)CO2)c1cccc(C)c1 | – | · | · | – | · | ·
CC1CCN(C(=O)COC(=O)/C=C/c2ccco2)CC1 | 8.9µM | – | – | – | · | –
COc1cccc(/C=N\NC(=O)c2ccc(Cn3cc(Br)c([N+](=O)[O-])n3)o2)c1O | – | – | ? | – | – | -74
O=C(Cn1c(=O)oc2cc(S(=O)(=O)N3CCCC3)ccc21)Nc1ccc(F)cc1F | – | · | · | – | · | ·
COc1ccc(OC)c(/C=C/C(=O)OCC(=O)N2C(C)CCCC2C)c1 (stereo not given) | – | – | -67 | – | · | -94
O=C(Nc1ccc2nc(-c3ccco3)c(-c3ccco3)nc2c1)N1CCCCCC1 | 1.8µM | – | ? | – | – | –
Cc1ccn2c(NC3CCCC3)c(-c3ccccn3)nc2c1 | – | – | -66 | –[0.0914 µM] | – | -80
COCCc1nn2c(=O)cc(COC(=O)c3ccc(C(C)(C)C)cc3)nc2s1 | – | · | · | – | · | ·
CCN(CC)S(=O)(=O)c1ccc2c(c1)nc(CN(C)C(=O)Nc1ccc(C)c(Cl)c1)n2C | – | · | · | – | · | ·
COc1cccc(N=Cc2nc(-c3ccccc3)oc2OC(C)=O)c1 | – | – | – | –[11.4 µM] | – | –
Cc1c(CC(=O)O)c(=O)oc2c(C)c3occ(-c4ccc(F)cc4)c3cc12 | – | ? | – | – | · | -72
O=C(N/N=C/c1sc(=O)[nH]c1-[n+]1ccc2ccccc2c1)c1ccccc1[O-] | ? | – | ? | – | – | -75.2
O=C(/C=C/c1cccc([N+](=O)[O-])c1)Nn1c(-c2ccccc2F)nc2ccccc2c1=O | – | – | – | – | – | –
